# Source: PubChem BioAssay (NCATS)
# Inconclusive results are not listed. Where a call stands in place of a potency, no number is given. Activity calls are given as the source filed them. The call rests on the fitted dose curve.
# Target: Nucleoprotein (Lymphocytic choriomeningitis virus (strain Armstrong)) (UniProt P09992)
# Assay: qHTS for Inhibitors of the Functional Ribonucleoprotein Complex (vRNP) of Lymphocytic Choriomeningitis Arenaviruses (LCMV): LCMV Primary Screen - GLuc reporter signal (AID 1347086); further: nearly all actives have a fitted effect of over 70% in size
# Settings: LCMV minigenome vRNP cell assay, Gaussia luciferase reporter; series mostly up to 57.5 µM
# Sequence of Nucleoprotein (Lymphocytic choriomeningitis virus (strain Armstrong)) (P09992 whole entry, looked up): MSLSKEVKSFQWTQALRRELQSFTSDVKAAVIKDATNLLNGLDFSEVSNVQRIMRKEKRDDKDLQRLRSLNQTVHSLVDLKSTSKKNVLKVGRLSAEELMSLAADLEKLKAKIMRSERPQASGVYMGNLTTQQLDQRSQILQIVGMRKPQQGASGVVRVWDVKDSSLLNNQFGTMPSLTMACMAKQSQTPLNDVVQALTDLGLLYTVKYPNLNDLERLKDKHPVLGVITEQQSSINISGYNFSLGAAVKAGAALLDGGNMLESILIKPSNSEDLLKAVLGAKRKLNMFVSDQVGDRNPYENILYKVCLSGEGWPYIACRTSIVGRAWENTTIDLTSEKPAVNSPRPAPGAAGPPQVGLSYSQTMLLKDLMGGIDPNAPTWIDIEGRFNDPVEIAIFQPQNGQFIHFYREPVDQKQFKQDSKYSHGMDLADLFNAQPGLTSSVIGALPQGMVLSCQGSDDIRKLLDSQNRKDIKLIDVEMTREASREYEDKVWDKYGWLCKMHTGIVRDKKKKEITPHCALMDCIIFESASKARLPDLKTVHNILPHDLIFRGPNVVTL
row,SMILES,Potency
1,O=c1cc[nH]c(=O)[nH]1,inactive
2,Cc1ccc(Nc2nccc(N(C)c3ccc4c(C)n(C)nc4c3)n2)cc1S(N)(=O)=O,inactive
3,Cc1cc(=O)n(-c2ccccc2)n1C,inactive
4,CC[C@H](C)[C@H](N)C(=O)O,inactive
5,CC1(C)O[C@H]2CC(=O)OC[C@]23[C@H]2CC[C@@]4(C)[C@H](c5ccoc5)OC(=O)[C@H]5O[C@]54[C@]2(C)C(=O)C[C@@H]13,inactive
6,CC(=O)c1cc2ccccc2s1,inactive
7,COc1ccccc1OCC1CNC(=O)O1 (stereo not given),inactive
8,Oc1ccc(Cl)c2cccnc12,inactive
9,CC(C)NCC(O)c1cc(O)cc(O)c1 (stereo not given),inactive
10,CC(=O)N(CC(O)CO)c1c(I)c(C(=O)NCCO)c(I)c(C(=O)NCC(O)CO)c1I (stereo not given),inactive
11,O=C(O)CCc1nc2ccccc2[nH]1,inactive
12,Cc1nnc(NS(=O)(=O)c2ccc(N)cc2)s1,inactive
13,Oc1ccccc1,inactive
14,CCN(CC)C(C)CN1c2ccccc2Sc2ccccc21 (stereo not given),inactive
15,Cc1ncc([N+](=O)[O-])n1CC(O)CCl (stereo not given),inactive
16,CCCN1CCCC[C@H]1C(=O)Nc1c(C)cccc1C,inactive
17,CCCCOCCOC(=O)c1cccnc1,inactive
18,COc1ccc2nc(SCc3ncc(C)c(OC)c3C)[nH]c2c1,inactive
19,Cc1c(N(C)CS(=O)(=O)O)c(=O)n(-c2ccccc2)n1C,inactive
20,CCN(CC)CC(=O)Oc1ccc(NC(C)=O)cc1,inactive

row,SMILES,Potency
1,CNC[C@H](O)[C@@H](O)[C@H](O)[C@H](O)CO,inactive
2,CCN(CC)CCOC(=O)c1ccc(N)cc1,inactive
3,O=S(=O)(O)CCS,inactive
4,O=C(CCCl)NCc1ccccc1,inactive
5,O=C(CCCl)NCCc1ccccc1,inactive
6,CCOc1ccc(NS(=O)(=O)c2ccc(N)cc2)nn1,inactive
7,Cc1cccn2c(=O)c(-c3nnn[nH]3)cnc12,inactive
8,COc1cc(C(=O)N2CCCCCCC2)cc(OC)c1OC,inactive
9,OCc1cccnc1,inactive
10,CCC[C@@H]1C[C@@H](C(=O)N[C@@H]([C@H]2O[C@H](SC)[C@H](O)[C@@H](O)[C@H]2O)[C@@H](C)O)N(C)C1,inactive
11,CC(C)(C)NC[C@H](O)COc1cccc2c1CCCC2=O,inactive
12,Cc1cc(C)c(NC(=O)CN(CC(=O)O)CC(=O)O)c(C)c1Br,inactive
13,CCCCC(CC)CNC(=O)CC(C)OC(=O)CCC(=O)O (stereo not given),inactive
14,COCCCN1CCC(NC(=O)c2cc(Cl)c(N)c3c2OCC3)CC1,inactive
15,O=C(O)c1ccccc1Nc1cccc(C(F)(F)F)c1,inactive
16,CO/N=C(/C(=O)N[C@@H]1C(=O)N2C(C(=O)[O-])=C(C[n+]3ccn4ncccc43)CS[C@H]12)c1nsc(N)n1,inactive
17,C[N+]1(C)CCCC(OC(=O)C(O)(c2ccccc2)c2ccccc2)C1 (stereo not given),inactive
18,Cc1scc2c1N(C(=O)CN1CCN(C)CC1)c1ccccc1NC2=O,inactive
19,O=C(NC(Cc1cc(=O)[nH]c2ccccc12)C(=O)O)c1ccc(Cl)cc1 (stereo not given),inactive
20,O=C(O)c1[nH]n(-c2ccc(S(=O)(=O)O)cc2)c(=O)c1N=Nc1ccc(S(=O)(=O)O)cc1,inactive
